Here are results for 7 compounds from PubChem BioAssay (Tox21).

Values without a mark were called inactive. Results filed as inconclusive are left out. Active and inactive are the calls of the source. Unless noted, calls come from the whole dose curve; as a rule, active = well fitted curve in the direction sought with a large enough effect in the repeat runs; inconclusive = weak or mixed curves; inactive = no such curve, though single readings can be large; an effect the other way counts as inactive or inconclusive.

Assay [1] can be described thus: qHTS assay to identify small molecule agonists of the hypoxia (HIF-1) signaling pathway - cell viability counter screen (AID 1224844; calls by dose curve; note: nearly all actives have a fitted effect of over 50% in size). An outline of the steps:
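Multiplexed with the HRE beta-lactamase assay, this viability read used CellTiter-Glo luminescence (30 min, RT) on HRE-bla ME-180 cells treated 17 hrs with compounds in 0.5% dialyzed FBS medium.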
Background: In qHTS, concentration-response curves come from the screen itself.

The nature of assay [2]: qHTS assay to identify small molecule agonists of H2AX (AID 1224845; active = well fitted activation curve with a large enough effect in the signal ratio in the repeat runs, not every such curve was filed as active; the % refers to the signal ratio; note: potency is the fitted concentration of half-maximal effect). An outline of the steps:
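Wild-type CHO-K1 cells, plated overnight, exposed 3hr at 37C to 15 concentrations (0.76% DMSO final). Lysed, then HTRF anti-pH2AX (S139) cryptate and anti-H2AX-d2 antibodies, 24 hr room temperature; 665/620 nm emission read.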

Assay [3] is described as follows: qHTS assay to identify small molecule agonists of the hypoxia (HIF-1) signaling pathway (AID 1224846; active = well fitted activation curve with a large enough effect in the signal ratio in the repeat runs, not every such curve was filed as active; the % refers to the signal ratio). In a few lines: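 Hypoxia-pathway activation was scored as increased beta-lactamase from an HRE-controlled reporter in ME-180 cells; plated at 2,000 cells per well with 0.5% dialyzed FBS, they were exposed 17 hrs to compounds and then given CCF4-AM.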
Assay [4] is described as follows: qHTS assay to identify small molecule agonists of H2AX - cell viability counter screen (AID 1224847; calls by dose curve; note: top concentration of the series differs between compounds; nearly all actives have a fitted effect of over 30% in size). In a few lines:
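For this counter screen, overnight-attached CHO-K1 cells received test compounds (15 concentrations, 0.76% DMSO final); 3 hr later at 37C, CellTiter-Glo reagent was added and luminescence recorded after 30 min at room temperature.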

A short description of assay [5]: qHTS RealTime-Glo MT Cell Viability Assay in HepG2 cells - 24 hour (AID 1224867). Note: nearly all actives have a fitted effect of over 50% in size. An outline of the steps: (§1)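 Cells + NanoLuc/prosubstrate dispensed (600 cells/well) → 5 h at 37 C/5% CO2 → compounds in DMSO transferred → 40 h incubation at 37 C, luminescence read at 0, 8, 16, 24, 32, 40 h.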
The nature of assay [6]: qHTS RealTime-Glo MT Cell Viability Assay in HEK293 cells - 32 hour (AID 1224868). For activity change, negative = cytotoxic: top concentration of the series differs between compounds. Note: nearly all actives have a fitted effect of over 50% in size. Note: potency is the fitted concentration of half-maximal effect. An outline of the steps: (§2)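 Tox21 10K qHTS, HEK293, 600 cells/well, RealTime-Glo reagent co-dispensed with cells; 5 h preincubation, compound by pintool, 37 C, luminescence at 0–40 h.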
Assay [7] in a line: A CellTox Green Cytotoxicity Assay to monitor cytotoxicity in HEK293 cells - 0 hour (AID 1224869). Note: nearly all actives have a fitted effect of over 50% in size. In a few lines: (§3)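 Seeding of HEK293 cells together with cytotoxicity dye preceded a 5 h incubation at 37 C/5% CO2. Test compounds in DMSO were then added and fluorescence monitored across 40 h.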
Assay [8] is described as follows: qHTS RealTime-Glo MT Cell Viability Assay in HepG2 cells - 40 hour (AID 1224870). Note: nearly all actives have a fitted effect of over 50% in size. In a few lines: (§4)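 HepG2 cells (600/well) mixed with RealTime-Glo MT reagent, settled 5 h at 37 C/5% CO2 before compound addition. Nonlytic NanoLuc luminescence from viable-cell prosubstrate reduction read repeatedly during 40 h treatment at 37 C.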
The nature of assay [9]: A CellTox Green Cytotoxicity Assay to monitor cytotoxicity in HEK293 cells - 40 hour (AID 1224871). Note: nearly all actives have a fitted effect of over 45% in size. An outline of the steps:
as §3

Assay [10] is described as follows: qHTS RealTime-Glo MT Cell Viability Assay in HEK293 cells - 16 hour (AID 1224872). In a few lines: as §2
A short description of assay [11]: qHTS RealTime-Glo MT Cell Viability Assay in HepG2 cells - 8 hour (AID 1224873). Note: nearly all actives have a fitted effect of over 55% in size. In a few lines:
as §4

A short description of assay [12]: A CellTox Green Cytotoxicity Assay to monitor cytotoxicity in HEK293 cells - 24 hour (AID 1224875). Note: series mostly up to about 77 µM; nearly all actives have a fitted effect of over 45% in size. In a few lines:
as §3

Assay [13] can be described thus: A CellTox Green Cytotoxicity Assay to monitor cytotoxicity in HepG2 cells - 16 hour (AID 1224876). Note: nearly all actives have a fitted effect of over 45% in size. An outline of the steps: (§5)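 Nonlytic assay: viable cells exclude the dye, so fluorescence scales with cell death. HepG2 at 600 cells/well, compounds added after 5 h, signal read across 40 h.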
A short description of assay [14]: qHTS RealTime-Glo MT Cell Viability Assay in HepG2 cells - 32 hour (AID 1224877). Note: nearly all actives have a fitted effect of over 55% in size. An outline of the steps:
as §1

Assay [15] is described as follows: A CellTox Green Cytotoxicity Assay to monitor cytotoxicity in HepG2 cells - 24 hour (AID 1224878). Note: nearly all actives have a fitted effect of over 45% in size. In a few lines:
as §5

Assay [16] is described as follows: A CellTox Green Cytotoxicity Assay to monitor cytotoxicity in HepG2 cells - 40 hour (AID 1224879). Note: nearly all actives have a fitted effect of over 40% in size. In a few lines:
as §5

Assay [17] is described as follows: qHTS RealTime-Glo MT Cell Viability Assay in HEK293 cells - 0 hour (AID 1224880). In a few lines: (§6)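 Tox21 screen in HEK293 using RealTime-Glo MT chemistry, with cells and reagent co-dispensed. Luminescence proportional to viable cell number was captured at intervals during 40 h compound exposure at 37 C.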
Assay [18] is described as follows: qHTS RealTime-Glo MT Cell Viability Assay in HEK293 cells - 40 hour (AID 1224874). Note: nearly all actives have a fitted effect of over 50% in size. Note: potency is the fitted concentration of half-maximal effect. The settings on record: RealTime-Glo luminescence; max response: active compounds read low. In a few lines:
as §6
% is set by controls: 0 for no effect and ±100 for the full control effect.

On to `CC1=CCC(C(C)C)C=C1` (stereo not drawn), for which the Potency entry in assay [1], in assay [2], in assay [4], in assay [5], in assay [6] and in assay [7] was “inactive” in each case. In addition, the Potency result in assay [8], in assay [9], in assay [10], in [11], in [12] and in assay [13] was “inactive” each time. In addition, the Potency result in [14], in [15], in assay [16] and in assay [17] was “inactive” each time. In addition, the compound was called inactive in assay [3].
As to `S=C(S)NCCNC(=S)S`, the Potency result in [1], in assay [2], in assay [4], in assay [5], in [6] and in assay [7] was “inactive” each time. The Potency result in [9], in assay [10], in assay [11], in assay [12], in [13] and in [14] was “inactive” each time. Besides, the Potency entry in [15], in [16] and in assay [17] was “inactive” throughout. Moreover, in [3], the call was inactive. For the same compound, the max response in assay [18] was -4.71%.
`Oc1ccc(Sc2ccc(O)cc2)cc1`: the Potency entry in assay [1], in [4], in assay [5], in [7], in assay [8] and in [9] was “inactive” in each case. The Potency entry in [11], in [12], in [14], in assay [15], in [16] and in [17] was “inactive” each time. Further, the Potency was 83.9 µM (active) in assay [2], 20.5 µM (active) in [6] and 22.9 µM (active) in assay [18]. For the same compound, the compound was classed as inactive in [3].
As to `CC(=O)c1c(C)c([N+](=O)[O-])c(C(C)(C)C)c([N+](=O)[O-])c1C`, the Potency result in assay [1], in assay [2], in [5], in assay [6], in assay [7] and in assay [8] was “inactive” throughout. Also, the Potency entry in [9], in assay [11], in [12], in assay [13], in assay [14] and in [15] was “inactive” each time. The Potency entry in assay [16] and in assay [17] was “inactive” in each case. The call in assay [3] was inactive. For the same compound, in assay [18], the max response is -9.27%.
On to `CC(=O)SCc1ccco1`, for which the Potency result in assay [1], in assay [2], in assay [4], in [5], in assay [6] and in assay [7] was “inactive” throughout. Moreover, the Potency result in [8], in assay [9], in [10], in assay [11], in assay [12] and in [13] was “inactive” in each case. The Potency entry in assay [14], in assay [15], in assay [16] and in assay [17] was “inactive” throughout. The max response in [18] is 13.4%.
As for `CCN(CCO)CCCC(C)Nc1ccnc2cc(Cl)ccc12` (stereo not drawn), the activity change, negative = cytotoxicity in [1] is 2.32% [at 6.97 µM]; in assay [4], 1.55% [at 14 µM]; in [5], 2.56% [at 6.97 µM]; in assay [10], 2.31% [at 6.97 µM]; in assay [17], 3.38% [at 6.97 µM]. Moreover, the activation (H2AX phosphorylation) in assay [2] was -1.66% [at 14 µM]. The figures for the activity change, negative = cytotoxic in assay [6], in [8] and in assay [14] were 2.9% [at 6.97 µM], 0.0181% [at 6.97 µM] and 2.34% [at 6.97 µM], respectively. In addition, the cytotoxicity in assay [7] is -2.9% [at 6.97 µM]; in assay [15], 14.8% [at 6.97 µM]. Besides, the cytotoxicity increase in assay [9] was -1.39% [at 6.97 µM]; in assay [13], 19.7% [at 6.97 µM]; in assay [16], 10.5% [at 6.97 µM]. For the same compound, the max response in [18] was -1.22%. In [12], the activity change is -1.16% [at 6.97 µM, active compounds read high].
Consider `CCCC(C)C`, for which the Potency result in [1], in assay [2], in [4], in assay [5], in assay [7] and in [8] was “inactive” each time. Moreover, the Potency entry in assay [9], in assay [11], in [12], in assay [13], in [14] and in assay [15] was “inactive” in each case. For the same compound, the Potency entry in assay [16] and in assay [17] was “inactive” each time.
